Bioassay records (PubChem BioAssay)
Pf Dd2 growth: blocks growth of Plasmodium falciparum Dd2 parasites. P. falciparum Dd2 growth, SYBR Green, 72 h; active compounds read low. activity change, % at 10 µM. 2.3% of 94,000 active; in the data active = activity change below about -80%; inconclusive = no clear call, values can overlap the other calls
T cruzi growth-1: inhibitors of T. cruzi proliferation | T. cruzi beta-gal in NIH3T3, GalScreen luminescence, 90 h | inhibition, % at 8.34 µM | 5.9% of 77,000 active | AID 624255;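 active = mean inhibition above about 93%, with at least 55% of replicates each passing it, limit read from the data, passing the limit was not always enough; inconclusive = only one of those two conditions holds; inactive = neither condition holds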
C diff HTS: C. difficile growth inhibition | growth activity, negative = inhibition, % at 16 µg/mL (by protocol) | 0.25% of 86,000 active | Clostridium difficile clinical isolate growth, OD600, 24 h; active compounds read low;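 active = mean growth activity at or below -80% and every replicate also at or below -80%; inconclusive = mean at or below -80% but some replicate above -80%; inactive = mean growth activity above -80%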;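 also: 0% = DMSO wells and -100% = levofloxacin 16 µg/mL wells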
T cruzi growth-2: blocks T. cruzi growth in NIH3T3 host cells; shares compounds with T cruzi growth-1; T. cruzi beta-gal in NIH3T3, GalScreen luminescence, 90 h; inhibition, % at 8.35 µM; 72% of 5,600 active; AID 651739;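 active = mean replicate inhibition above about 95% and at least 55% of replicates individually reaching it, limit read from the data; inconclusive = only one of the two criteria is met; inactive = neither criterion is met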
T cruzi growth-3: Trypanosoma cruzi proliferation inhibition. shares compounds with T cruzi growth-1. T. cruzi beta-gal in NIH3T3, GalScreen luminescence, 90 h. inhibition, % at 2.09 µM. 21% of 5,600 active;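 active = mean inhibition above about 95%, with at least 55% of replicates also reaching it, limit read from the data; inconclusive = meets just one of the two conditions; inactive = meets neither condition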;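 also: plate controls were neutral control median for no effect and positive control median for full effect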
NIH3T3 tox: cytotoxicity in mouse NIH/3T3 fibroblasts | AID 651742 | shares compounds with T cruzi growth-1 | 14% of 5,600 active | NIH/3T3 viability, CellTiter-Glo ATP luminescence, 90 h | cytotoxicity (signal decrease), % at 8.35 µM;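 active = mean signal decrease across replicates above about 35% based on untreated-well scatter, with enough replicates individually passing, limit read from the data; inconclusive = no rule stated though some were filed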;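 also: 0% = median of neutral control wells and 100% = median of positive control wells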
3T3 cytotox 2: cytotoxicity in mouse NIH/3T3 fibroblasts. shares compounds with T cruzi growth-1. NIH/3T3 viability, CellTiter-Glo ATP luminescence, 90 h. inhibition, % at 24.9 µM. 56% of 5,600 active. AID 651744;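 active = mean loss of cell viability signal at or above a set limit, and enough replicates individually reaching it; inconclusive = meets only the mean limit or only the replicate share; inactive = meets neither condition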;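 also: 0% = median of neutral control wells and 100% = median of positive control wells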
Starred values were filed as active, the others as inactive; ? = inconclusive; nt = no result shown; ! = not confirmed by another sample. Rows were chosen to be rich in hits. Some 6.7% of all compounds tested hit in one or more screens of this group.

SMILES | Pf Dd2 growth | T cruzi growth-1 | C diff HTS | T cruzi growth-2 | T cruzi growth-3 | NIH3T3 tox | 3T3 cytotox 2
COc1ccc(CN(C)C[C@H]2OCCCC[C@H](C)Oc3ccc(NS(=O)(=O)c4ccc(C)cc4)cc3C(=O)N([C@H](C)CO)C[C@H]2C)cc1 | -67.5 | nt | nt | nt | nt | nt | nt
C[C@@H]1CCCCO[C@H](CN(C)C(=O)CCCN(C)C)[C@@H](C)CN([C@@H](C)CO)C(=O)c2cc(NC(=O)Nc3cccc4ccccc34)ccc2O1 | -70.1 | 61.1 | 1.5 | nt | nt | nt | nt
C[C@H](CO)N1C[C@H](C)[C@@H](CN(C)C(=O)Cc2ccccn2)Oc2ncc(C#CC3CC3)cc2C1=O | 1.5 | 103.9* | nt | 61.2 | 17.1 | 10.2 | 35.6*
COc1ccc2c3c(n(C)c2c1)[C@H](CO)N(C(=O)NC1CCCCC1)CC31CN(C)C1 | 23.7 | nt | -12.1 | nt | nt | nt | nt
COc1ccc2c3c([nH]c2c1)[C@@H](CO)N(Cc1ccc(F)cc1)CC31CN(Cc2ccccn2)C1 | ? | nt | 8.3 | nt | nt | nt | nt
COc1ccc(CN2C[C@H](C)[C@@H](OC)CN(C)C(=O)c3cc(NC(=O)c4nc5ccccc5s4)ccc3OC[C@H]2C)cc1 | -75.0 | nt | nt | nt | nt | nt | nt
O=C(c1cccc(F)c1)N1CCCCN2[C@H](C1)[C@@H](c1ccc(-c3ccc(F)cc3)cc1)[C@@H]2CO | -2.3 | 92.7 | 45.0 | nt | nt | nt | nt
O=C(Nc1ccccc1F)N1CCCCN2[C@H](CO)[C@@H](c3ccc(C#Cc4ccccc4)cc3)[C@H]2C1 | -72.3 | 88.6 | 9.4 | nt | nt | nt | nt
C[C@@H]1CN([C@@H](C)CO)C(=O)c2cc(NC(=O)c3ccccc3)ccc2O[C@@H](C)CCCCO[C@@H]1CN(C)C(=O)Nc1ccc(C(F)(F)F)cc1 | -86.7* | ? | -9.6 | 103.7* | 101.2* | 33.5 | 79.7*
C[C@@H]1CN([C@@H](C)CO)C(=O)c2cc(NC(=O)Cc3cn(C)c4ccccc34)ccc2O[C@@H]1CN(C)Cc1ccc(C(=O)Nc2ccccc2N)cc1 | -68.7 | -24.6 | nt | nt | nt | nt | nt
COc1cccc(C#Cc2cnc3c(c2)C(=O)N([C@@H](C)CO)C[C@@H](C)[C@H](CN(C)C(=O)C2CCCCC2)O3)c1 | -62.8 | 85.4* | 8.8 | 100.0* | 83.6 | 29.3 | 100.5*
O=C(Nc1ccccc1F)N1CCCCN2[C@H](CO)[C@@H](c3ccc(C#Cc4cccnc4)cc3)[C@@H]2C1 | -25.7 | 99.2* | 30.5 | 108.0* | 90.0 | 21.1 | 55.3*
C[C@H](CO)N1C[C@H](C)[C@H](CN(C)C(=O)CN2CCOCC2)Oc2ncc(C#CCN(C)C)cc2C1=O | 43.5 | 0.3 | -0.9 | nt | nt | nt | nt
CC(C)NC(=O)Nc1ccc2c(c1)CC(=O)N([C@H](C)CO)C[C@@H](C)[C@@H](CN(C)C)O2 | 3.0 | 4.3 | 4.6 | nt | nt | nt | nt
COCC(=O)N(C)C[C@@H]1Oc2ncc(C3=CCCC3)cc2C(=O)N([C@H](C)CO)C[C@H]1C | 28.2 | nt | -3.3 | nt | nt | nt | nt
C[C@@H]1CN([C@@H](C)CO)C(=O)c2cc(NC(=O)NC3CCCCC3)ccc2O[C@H]1CN(C)Cc1ccc(-c2ccccc2)cc1 | 12.6 | 107.5* | 42.1 | 101.7* | -17.6 | 37.8* | 43.3*
Cc1cccc(S(=O)(=O)N2CCCCN3[C@@H](CO)[C@H](c4ccc(C#C[C@H](C)O)cc4)[C@@H]3C2)c1 | -15.3 | 45.2 | 9.1 | nt | nt | nt | nt
C[C@@H]1CN([C@@H](C)CO)C(=O)c2cc(NC(=O)NC3CCCCC3)ccc2O[C@@H](C)CCCCO[C@H]1CN(C)C(=O)Nc1cccc2ccccc12 | -51.9 | 53.5 | -3.0 | nt | nt | nt | nt
C[C@H](CO)N1C[C@H](C)[C@H](CN(C)Cc2ccc(C(=O)O)cc2)Oc2ccc(NC(=O)Nc3ccccc3)cc2C1=O | 38.3 | -17.4 | -3.4 | nt | nt | nt | nt
COC(=O)c1cn(-c2cccc(N)c2)nn1 | nt | nt | -12.6 | nt | nt | nt | nt
COc1cccc(-c2ccc([C@@H]3[C@H](CO)N4CCCCN(S(=O)(=O)c5cccs5)C[C@@H]34)cc2)c1 | -35.0 | 89.0 | 46.3 | nt | nt | nt | nt
CN1C(=O)c2cc(NC(=O)c3cccc(F)c3)ccc2OC[C@@H]2O[C@H](CC(=O)NCC3CCCCC3)CC[C@@H]21 | nt | 117.3* | 2.7 | 93.7 | 33.8 | 42.5*! | 84.6*
CC(C)NC(=O)N1CCCCN2[C@@H](CO)[C@H](c3ccc(C#Cc4ccccc4)cc3)[C@@H]2C1 | -23.1 | 105.6* | 25.5 | 107.9* | 78.2 | 27.2 | 104.8*
Cc1noc(C)c1S(=O)(=O)Nc1ccc2c(c1)C(=O)N([C@@H](C)CO)C[C@H](C)[C@H](CN(C)S(C)(=O)=O)O2 | 26.9 | -25.0 | -1.8 | nt | nt | nt | nt
C[C@H]1CN([C@@H](C)CO)S(=O)(=O)c2ccc(C3=CCCCC3)cc2O[C@H]1CN(C)Cc1cncnc1 | -4.9 | 77.8 | 4.8 | nt | nt | nt | nt
SMILES | Pf Dd2 growth | T cruzi growth-1 | C diff HTS | T cruzi growth-2 | T cruzi growth-3 | NIH3T3 tox | 3T3 cytotox 2
Cc1noc(C)c1NC(=O)Nc1cccc2c1O[C@@H](CN(C)S(C)(=O)=O)[C@@H](C)CN([C@H](C)CO)C2=O | 2.3 | 3.3 | -2.9 | nt | nt | nt | nt
C[C@H]1CN([C@@H](C)CO)C(=O)c2cccc(NC(=O)Nc3ccc4c(c3)OCO4)c2O[C@@H]1CN(C)Cc1ccc(Oc2ccccc2)cc1 | -15.0 | 91.5* | 3.3 | 96.3* | 63.2 | -22.0 | -28.4
N#Cc1cccc(-c2ccc([C@@H]3[C@@H](CO)N4CCCCN(C(=O)Nc5ccc(F)cc5)C[C@H]34)cc2)c1 | -8.3 | 92.7 | 1.0 | nt | nt | nt | nt
COc1ccc(S(=O)(=O)Nc2ccc3c(c2)C(=O)N([C@@H](C)CO)C[C@@H](C)[C@H](CN(C)C(=O)CCCN(C)C)OCCCC[C@@H](C)O3)cc1 | 31.6 | 18.0 | 3.2 | nt | nt | nt | nt
C[C@H](CO)N1C[C@H](C)[C@H](CN(C)C(=O)Nc2ccccc2)OCCCC[C@H](C)Oc2ccc(NS(=O)(=O)c3ccccc3)cc2C1=O | 17.1 | nt | nt | nt | nt | nt | nt
O=C(C[C@H]1CC[C@H]2[C@@H](COC[C@@H](O)CN2C(=O)Nc2ccc(Cl)c(Cl)c2)O1)NCc1ccc(F)cc1 | -7.6 | -49.4 | -52.9 | nt | nt | nt | nt
CCCN(C)C[C@@H]1Oc2ncc(C#Cc3ccccc3OC)cc2C(=O)N([C@H](C)CO)C[C@@H]1C | -74.8 | nt | 7.3 | nt | nt | nt | nt
C[C@@H]1CCCCO[C@@H](CN(C)S(=O)(=O)c2cccs2)[C@@H](C)CN([C@@H](C)CO)C(=O)c2cc(NS(=O)(=O)c3ccccc3)ccc2O1 | -46.4 | 42.5 | -0.7 | nt | nt | nt | nt
N#C[C@H]1[C@H](c2ccc(-c3ccc(F)cc3)cc2)[C@H](CO)N1C(=O)Cc1ccccc1 | -16.1 | 87.7 | 15.9 | nt | nt | nt | nt
C[C@@H]1CCCCO[C@@H](CN(C)S(=O)(=O)c2cccs2)[C@H](C)CN([C@@H](C)CO)C(=O)c2cc(NS(=O)(=O)c3ccc(Cl)cc3)ccc2O1 | -15.7 | 95.6* | 0.4 | 98.1* | 66.0 | -0.2 | 14.3
C[C@H](CO)N1C[C@H](C)[C@H](CN(C)C(=O)Nc2cccc3ccccc23)OCCCC[C@H](C)Oc2ccc(NC(=O)Nc3ccc(F)cc3)cc2C1=O | -48.3 | ? | -3.1 | 100.8* | 70.6 | 0.4 | 0.1
COc1ccccc1NC(=O)N1CCCCN2[C@H](CO)[C@H](c3ccc(-c4ccccc4)cc3)[C@@H]2C1 | 7.3 | 111.2* | -4.1 | 104.9* | 93.4 | 18.1 | 32.1*
